# Measured values as given in PubChem BioAssay (Tox21).
# Results filed as inconclusive are left out. Values without a mark were called inactive. Calls come from the whole dose curve; as a rule, active = well fitted activation curve with a large enough effect in the repeat runs; inconclusive = weak or mixed curves; inactive = flat fitted curve, though single readings scatter.
# Test: A CellTox Green Cytotoxicity Assay to monitor cytotoxicity in HEK293 cells - 24 hour (AID 1224875); note: nearly all actives have a fitted effect of over 45% in size
# Settings: CellTox Green fluorescence; series mostly up to 76.8 µM; activity change: at the top concentration
# Method in brief: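 Fluorescence from a DNA-binding dye excluded by viable cells was measured repeatedly in the same HEK293 wells (600 cells/well) during continuous compound exposure at 37 C. Each assay gives one read point: 0, 8, 16, 24, 32 or 40 h.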
# % is set by controls: 0 for no effect and ±100 for the full control effect.
row,Structure (SMILES),activity change
1,CCS(=O)(=O)c1ccc(OC)c(C(=O)OC)c1,"-2.02% [at 35.3 µM, stronger effect = higher value]"
2,COC(=O)CC(C)=O,15.4%
3,CN1CCCC1,13.9%
4,CC(C)(O)C(=O)c1ccccc1,11.9%
5,COC(=O)c1ccc(C)cc1C1=NC(C)(C(C)C)C(=O)N1 (stereo not given),18%
6,CCCCC(CC)COC(=O)c1ccccc1O (stereo not given),"-5.06% [at 35.3 µM, stronger effect = higher value]"
7,O=C(O)CCCc1ccccc1,"-18.7% [at 35.3 µM, stronger effect = higher value]"
8,CCOC(=O)CCC(C)=O,12.4%
9,COc1ccc2c(c1)CCCC2=O,"-2.74% [at 35.3 µM, stronger effect = higher value]"
10,C[C@H](NC(CCc1ccccc1)C(=O)O)C(=O)N1CCC[C@H]1C(=O)O (stereo not given in full),"3.43% [at 35.3 µM, stronger effect = higher value]"
11,CC(=O)OCC(=O)[C@@]1(O)CCC2C3CCC4=CC(=O)CC[C@]4(C)C3[C@@H](O)C[C@@]21C (stereo not given in full),"-25.1% [at 35.3 µM, stronger effect = higher value]"
12,C[C@](N)(Cc1ccc(O)cc1)C(=O)O,"2.77% [at 6.97 µM, stronger effect = higher value]"
13,CCCCCOC(=O)CCCCC,-10.3%
14,CN1CC(=O)NC1=N,"3.91% [at 35.3 µM, stronger effect = higher value]"
15,NC(=O)c1cn(Cc2c(F)cccc2F)nn1,"5.14% [at 35.3 µM, stronger effect = higher value]"
16,C=C1CC[C@H]2C[C@@H]1C2(C)C,1.74%
17,CN1C(=O)N(C)C(O)C1O (stereo not given),3.46%
18,CCC(C)C1CCCCC1=O (stereo not given),-2.68%
19,C=C[Si](OC(=C)C)(OC(=C)C)OC(=C)C,9.14%
20,CC(C)NC(=O)NC(C)C,-5.63%
